Assay results published in PubChem BioAssay (NCI).
About 79,000 compounds went through this panel and 15% of them were active in at least one assay; those are over-represented in the sample as a whole. Active and inactive are the calls of the source. No stated cut-off is given here; in the data, active means growth inhibition above about 70%; inactive means the rest.

Experiments:
[1] = NCI Yeast Anticancer Drug Screen. Data for the wt2 strain (AID 169); settings: S. cerevisiae wt2 strain growth inhibition, active compounds read high
Outline: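 Values express reduction in yeast growth under compound treatment, referenced to vehicle-treated cells.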

[2] = NCI Yeast Anticancer Drug Screen. Data for the mlh1 strain (AID 171);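 further: 0% = growth of vehicle-treated control cultures of the same strain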; settings: S. cerevisiae mlh1 strain growth inhibition, active compounds read high
Outline: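 Steps: expose the defined-mutant yeast strain to compound; expose a parallel culture to vehicle; measure growth; express compound effect as inhibition relative to the vehicle culture.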

[3] = NCI Yeast Anticancer Drug Screen. Data for the sgs1 strain (AID 173);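 further: 0% = growth of vehicle-only control cultures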; settings: S. cerevisiae sgs1 mutant, active compounds read high
Outline: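 Treat defined-mutant yeast with compound; measure growth; calculate inhibition relative to vehicle-treated cells.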

[4] = NCI Yeast Anticancer Drug Screen. Data for the mlh1 rad18 strain (AID 175); settings: S. cerevisiae mlh1 rad18 strain growth inhibition, active compounds read high
Outline: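 Test agents were incubated with a yeast strain of defined genotype (DNA damage repair defect). Inhibition of growth was derived by comparison with vehicle-exposed cultures.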

[5] = NCI Yeast Anticancer Drug Screen. Data for the rad52 strain (AID 147);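 further: 0% = growth of vehicle-treated control cultures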; settings: S. cerevisiae rad52 mutant growth inhibition, active compounds read high
Outline: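 Screen used a yeast mutant impaired in DNA repair. After compound exposure, growth was measured. Values reflect inhibition compared with vehicle-treated cells.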

[6] = NCI Yeast Anticancer Drug Screen. Data for the wt1 strain (AID 149);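 further: 0% = growth of vehicle-treated wt1 cultures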; settings: S. cerevisiae wt1 strain (SPY 50644) growth inhibition, active compounds read high
Outline: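 Each compound is tested on wt1 yeast and the loss of growth versus vehicle gives the inhibition value.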

[7] = NCI Yeast Anticancer Drug Screen. Data for the rad50EPP+ strain (AID 151);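 further: 0% = growth of vehicle-treated control cultures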; settings: S. cerevisiae rad50 mutant strain, active compounds read high
Outline: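 Exposing the rad50EPP+ strain to each compound, growth was compared with vehicle-only cultures to give inhibition.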

[8] = NCI Yeast Anticancer Drug Screen. Data for the mgt1 strain (AID 153); settings: S. cerevisiae mgt1 mutant growth inhibition, active compounds read high
Outline: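 Genetically defined yeast (mgt1) treated with compound; inhibition of growth expressed against vehicle-treated controls.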

[9] = NCI Yeast Anticancer Drug Screen. Data for the rad50 strain (AID 155);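 further: 0% = growth of vehicle-only cultures of the same strain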; settings: S. cerevisiae rad50 strain growth inhibition, active compounds read high
Outline: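 Vehicle-treated cultures provide the reference for the growth inhibition reported for compound-exposed, repair-deficient yeast.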

[10] = NCI Yeast Anticancer Drug Screen. Data for the mec2-1 strain (AID 157); settings: S. cerevisiae mec2-1 strain, active compounds read high
Outline: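 Readout is yeast growth inhibition, normalised to vehicle-treated controls, in the mec2-1 strain exposed to compound.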

[11] = NCI Yeast Anticancer Drug Screen. Data for the rad14 strain (AID 159);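 further: 0% = growth of vehicle-treated control cultures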; settings: S. cerevisiae rad14 strain growth inhibition, active compounds read high
Outline: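 Inhibition of growth is reported for a repair-deficient yeast mutant following compound treatment, calculated relative to cultures that received vehicle.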

[12] = NCI Yeast Anticancer Drug Screen. Data for the sgs1 mgt1 strain (AID 161);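 further: 0% = growth of cultures given vehicle only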; settings: S. cerevisiae sgs1 mgt1 strain, active compounds read high
Outline: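 Percent growth inhibition was derived by comparing compound-exposed mutant yeast with vehicle-exposed cultures. The strain carries alterations in DNA damage repair.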

[13] = NCI Yeast Anticancer Drug Screen. Data for the CLN2oe strain (AID 163);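 further: 0% = growth of vehicle-only control cultures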; settings: S. cerevisiae CLN2oe strain, active compounds read high
Outline: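 Values reflect how much compound exposure reduced yeast growth, referenced to vehicle-exposed cells. Assay organism is a strain with a defined genetic change affecting cell-cycle control.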

[14] = NCI Yeast Anticancer Drug Screen. Data for the cln2 rad14 strain (AID 165);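 further: 0% = growth equal to vehicle treated cultures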; settings: S. cerevisiae cln2 rad14 strain, active compounds read high
Outline: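 Relative to vehicle controls, growth inhibition of compound-treated cln2 rad14 yeast was recorded.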

[15] = NCI Yeast Anticancer Drug Screen. Data for the bub3 strain (AID 167); settings: S. cerevisiae bub3 mutant strain, active compounds read high
Outline: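 Mutant yeast screening strain plus compound; vehicle-treated cultures serve as the 0% inhibition reference.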

[16] = at 5.0 µM (retest, dose inferred, filed as 0.5)
[17] = at 50.0 µM (retest, dose inferred, filed as 5.0)

Measured: growth inhibition

CCC(/C=C/c1ccccc1)=N\Nc1ccc(Cl)c(Cl)c1
inactive: [1]; at 1.2 µM -2% | [1]; at 3.7 µM -5% | [1]; at 11.0 µM 7% | [1]; at 33.0 µM 22% | [2]; at 1.2 µM -4% | [2]; at 3.7 µM -2% | [2]; at 11.0 µM 0% | [2]; at 33.0 µM 39% | [3]; at 1.2 µM -3% | [3]; at 3.7 µM -17% | [3]; at 11.0 µM 17% | [3]; at 33.0 µM 67% | [4]; [16] 9%
active: [1]; at 100.0 µM 95% | [2]; at 100.0 µM 94% | [3]; at 100.0 µM 95% | [4]; [17] 93% | [4]; at 50.0 µM 91.3%

COc1ccc2nc3cccc([N+](=O)[O-])c3c(NCCNCCN(C)C)c2c1
active: [9]; [17] 97% | [9]; at 50.0 µM 74.7% | [10]; [17] 97% | [10]; at 50.0 µM 73% | [12]; [16] 72% | [12]; [17] 93% | [14]; [17] 99% | [14]; at 50.0 µM 77.7% | [4]; [17] 96%
inactive: [5]; at 1.2 µM -4% | [5]; at 3.7 µM -3% | [5]; at 11.0 µM -6% | [5]; at 33.0 µM -4% | [5]; at 100.0 µM 2% | [6]; at 1.2 µM -3% | [6]; at 3.7 µM -2% | [6]; at 11.0 µM -2% | [6]; at 33.0 µM -1% | [6]; at 100.0 µM 3% | [7]; at 1.2 µM -4% | [7]; at 3.7 µM 0% | [7]; at 11.0 µM 0% | [7]; at 33.0 µM -4% | [7]; at 100.0 µM 3% | [8]; at 1.2 µM 0% | [8]; at 3.7 µM -3% | [8]; at 11.0 µM 20% | [8]; at 33.0 µM -3% | [8]; at 100.0 µM 5% | [9]; at 1.2 µM -4% | [9]; at 3.7 µM -5% | [9]; [16] 29% | [9]; at 11.0 µM -12% | [9]; at 33.0 µM -4% | [9]; at 100.0 µM 1% | [10]; at 1.2 µM 2% | [10]; at 3.7 µM -1% | [10]; [16] 5% | [10]; at 11.0 µM 2% | [10]; at 33.0 µM -1% | [10]; at 100.0 µM 8% | [11]; at 1.2 µM -2% | [11]; at 3.7 µM -2% | [11]; at 11.0 µM 0% | [11]; at 33.0 µM 1% | [11]; at 100.0 µM 4% | [12]; at 50.0 µM 68.2% | [13]; at 1.2 µM -1% | [13]; at 3.7 µM -2% | [13]; at 11.0 µM -11% | [13]; at 33.0 µM 3% | [13]; at 100.0 µM 12% | [14]; [16] 32% | [15]; at 1.2 µM -5% | [15]; at 3.7 µM 4% | [15]; [16] -33% | [15]; at 11.0 µM 3% | [15]; at 33.0 µM -5% | [15]; [17] 50% | [15]; at 50.0 µM -5.3% | [15]; at 100.0 µM -5% | [1]; at 1.2 µM -2% | [1]; at 3.7 µM -4% | [1]; at 11.0 µM -3% | [1]; at 33.0 µM -3% | [1]; at 100.0 µM 1% | [2]; at 1.2 µM -4% | [2]; at 3.7 µM -4% | [2]; at 11.0 µM -1% | [2]; at 33.0 µM -3% | [2]; at 100.0 µM 3% | [3]; at 1.2 µM -1% | [3]; at 3.7 µM -1% | [3]; at 11.0 µM 0% | [3]; at 33.0 µM -1% | [3]; at 100.0 µM 2% | [4]; [16] 55% | [4]; at 50.0 µM 66.5%

O=C(Nc1ccc(Cl)cc1)c1cc2cc(N=Nc3ccccc3Cl)ccc2oc1=O
inactive: [5]; at 1.2 µM 8% | [5]; at 3.7 µM 25% | [5]; at 11.0 µM 58% | [6]; at 1.2 µM 3% | [6]; at 3.7 µM 8% | [6]; at 11.0 µM 26% | [7]; at 1.2 µM 39% | [8]; at 1.2 µM 3% | [8]; at 3.7 µM 11% | [8]; at 11.0 µM 48% | [9]; at 1.2 µM 4% | [9]; at 3.7 µM 13% | [9]; [16] 54% | [9]; at 11.0 µM 38% | [9]; [17] 54% | [10]; at 1.2 µM 3% | [10]; at 3.7 µM 10% | [10]; [16] 7% | [10]; at 11.0 µM 40% | [10]; [17] 7% | [11]; at 1.2 µM 4% | [11]; at 3.7 µM 5% | [11]; at 11.0 µM 62% | [12]; [16] 25% | [12]; [17] 25% | [13]; at 1.2 µM 3% | [13]; at 3.7 µM 13% | [13]; at 11.0 µM 40% | [14]; [16] 12% | [14]; [17] 12% | [15]; at 1.2 µM -14% | [15]; at 3.7 µM -19% | [15]; [16] 13% | [15]; at 11.0 µM 26% | [15]; [17] 13% | [1]; at 1.2 µM 5% | [1]; at 3.7 µM 15% | [1]; at 11.0 µM 57% | [2]; at 1.2 µM 1% | [2]; at 3.7 µM 7% | [2]; at 11.0 µM 38% | [3]; at 1.2 µM 11% | [3]; at 3.7 µM 24% | [4]; [16] 23% | [4]; [17] 23%
active: [5]; at 33.0 µM 89% | [5]; at 100.0 µM 92% | [6]; at 33.0 µM 72% | [6]; at 100.0 µM 93% | [7]; at 3.7 µM 75% | [7]; at 11.0 µM 89% | [7]; at 33.0 µM 90% | [7]; at 100.0 µM 86% | [8]; at 33.0 µM 92% | [8]; at 100.0 µM 95% | [9]; at 33.0 µM 84% | [9]; at 50.0 µM 88.8% | [9]; at 100.0 µM 90% | [10]; at 33.0 µM 94% | [10]; at 50.0 µM 88.5% | [10]; at 100.0 µM 95% | [11]; at 33.0 µM 95% | [11]; at 100.0 µM 94% | [12]; at 50.0 µM 84.8% | [13]; at 33.0 µM 89% | [13]; at 100.0 µM 92% | [14]; at 50.0 µM 82.8% | [15]; at 33.0 µM 93% | [15]; at 50.0 µM 86.2% | [15]; at 100.0 µM 93% | [1]; at 33.0 µM 91% | [1]; at 100.0 µM 94% | [2]; at 33.0 µM 95% | [2]; at 100.0 µM 95% | [3]; at 11.0 µM 70% | [3]; at 33.0 µM 93% | [3]; at 100.0 µM 92% | [4]; at 50.0 µM 85.4%
